Publication PMC8384837, “Expanding the binding specificity for RNA recognition by a PUF domain”
Residue numbers refer to the chain shown, from its start.

Key:
Assay in all cases: yeast three-hybrid, YBZ-1, SC-Leu-His + 0.5 mM 3-AT, 4 days
Conditions in all cases: tags: N-Gal4 AD-HA kept; label: inside an RPR1-promoter hybrid RNA with tandem MS2 sites; ssRNA
PUM1 PUF domain R3-RTH = PUM1 PUF domain R3-RTH (Homo sapiens, UniProt Q14671 828-1176, C935R;R936T;Q939H)
Method in brief: (§1)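 The interaction score is the log change in variant frequency from input to selection. Scores were computed in log2 with a pseudocount of 1 for absent variants, using Illumina sequencing of PCR-amplified repeat regions. The input came from four days on SC-Leu and the selection from four days on SC-Leu-His + 0.5 mM 3-AT. The cells were strain YBZ-1 (LexA–MS2 coat fusion, HIS3 reporter) co-expressing Pumilio-1 PUF domain libraries and matching RNA elements from a centromeric plasmid.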

PUM1 PUF domain R3-RTW = PUM1 PUF domain R3-RTW (Homo sapiens, UniProt Q14671 828-1176, C935R;R936T;Q939W)
Method in brief: as §1

PUM1 PUF domain R4-RHG = PUM1 PUF domain R4-RHG (Homo sapiens, UniProt Q14671 828-1176, N971R;Q975G)
Method in brief: as §1

PUM1 PUF domain R2-DWE = PUM1 PUF domain R2-DWE (Homo sapiens, UniProt Q14671 828-1176, N899D;Y900W;Q903E)
Method in brief: as §1

PUM1 PUF domain R8-RWT = PUM1 PUF domain R8-RWT (Homo sapiens, UniProt Q14671 828-1176, N1122R;Y1123W;Q1126T)
Method in brief: as §1

PUM1 PUF domain R8-RWK = PUM1 PUF domain R8-RWK (Homo sapiens, UniProt Q14671 828-1176, N1122R;Y1123W;Q1126K)
Method in brief: as §1

PUM1 PUF domain R8-RFH = PUM1 PUF domain R8-RFH (Homo sapiens, UniProt Q14671 828-1176, N1122R;Y1123F;Q1126H)
Method in brief: as §1

PUM1 PUF domain R4-FHR = PUM1 PUF domain R4-FHR (Homo sapiens, UniProt Q14671 828-1176, N971F;Q975R)
Method in brief: as §1

PUM1 PUF domain R1-KME = PUM1 PUF domain R1-KME (Homo sapiens, UniProt Q14671 828-1176, S863K;R864M;Q867E)
Method in brief: as §1

PUM1 PUF domain R6-VWK = biological target: T1, PUM1 PUF domain R6-VWK (Homo sapiens, UniProt Q14671 828-1176, N1043V;Y1044W;Q1047K)
T1 sequence: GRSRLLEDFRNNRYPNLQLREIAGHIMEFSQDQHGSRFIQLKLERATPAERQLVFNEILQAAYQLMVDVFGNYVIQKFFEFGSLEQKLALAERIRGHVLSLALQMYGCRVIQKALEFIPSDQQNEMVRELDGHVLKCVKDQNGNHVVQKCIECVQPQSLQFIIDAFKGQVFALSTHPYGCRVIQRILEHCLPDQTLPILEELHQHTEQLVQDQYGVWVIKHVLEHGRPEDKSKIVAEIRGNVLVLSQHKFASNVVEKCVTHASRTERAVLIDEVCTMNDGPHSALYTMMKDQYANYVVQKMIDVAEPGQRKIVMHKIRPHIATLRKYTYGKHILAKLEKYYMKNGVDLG
Method in brief: as §1

PUM1 PUF domain R6-CHR = biological target: T2, PUM1 PUF domain R6-CHR (Homo sapiens, UniProt Q14671 828-1176, N1043C;Y1044H;Q1047R)
T2 sequence: T1 sequence with V216C, W217H, K220R
Method in brief: as §1

PUM1 PUF domain R5-MYS = PUM1 PUF domain R5-MYS (Homo sapiens, UniProt Q14671 828-1176, C1007M;R1008Y;Q1011S)
Method in brief: as §1

Question: What does the source list for “GGCUAGAACUAGUGGAUCCCCCGGCGCCCGGCGGCUCGAGCCCGGGUAAGUGUAAUUAGUCUGCAUGCCGCCGGGCGCCAUGCCUGCAGGUCGACUCUAGAAAACAUG”?
Answer: binding signal (PUM1 PUF domain R3-RTH): 3.6 log2 enrichment (interaction score); binding signal (PUM1 PUF domain R3-RTW): 2.38 log2 enrichment (interaction score)

Question: “GGCUAGAACUAGUGGAUCCCCCGGCGCCCGGCGGCUCGAGCCCGGGUAAGUGUACAUAGUCUGCAUGCCGCCGGGCGCCAUGCCUGCAGGUCGACUCUAGAAAACAUG” was tested. Which binding signal (PUM1 PUF domain R4-RHG) did it give?
Answer: 4.02 log2 enrichment (interaction score)

Question: “GGCUAGAACUAGUGGAUCCCCCGGCGCCCGGCGGCUCGAGCCCGGGUAAGUGUAAAGAGUCUGCAUGCCGCCGGGCGCCAUGCCUGCAGGUCGACUCUAGAAAACAUG” was tested. Which binding signal (PUM1 PUF domain R2-DWE) did it give?
Answer: 9.59 log2 enrichment (interaction score)

Question: Which binding signal (PUM1 PUF domain R8-RWT) does the source give for “GGCUAGAACUAGUGGAUCCCCCGGCGCCCGGCGGCUCGAGCCCGGGUAAGCGUAAAUAGUCUGCAUGCCGCCGGGCGCCAUGCCUGCAGGUCGACUCUAGAAAACAUG” here?
Answer: 5.51 log2 enrichment (interaction score)

Question: What about the binding signal (PUM1 PUF domain R8-RWK) of the same sequence?
Answer: 6.98 log2 enrichment (interaction score)

Question: And the binding signal (PUM1 PUF domain R8-RFH)?
Answer: 4.72 log2 enrichment (interaction score)

Question: With “GGCUAGAACUAGUGGAUCCCCCGGCGCCCGGCGGCUCGAGCCCGGGUAAGUGUAUAUAGUCUGCAUGCCGCCGGGCGCCAUGCCUGCAGGUCGACUCUAGAAAACAUG” as the sequence, how does the binding signal (PUM1 PUF domain R4-FHR) read?
Answer: 3.37 log2 enrichment (interaction score)

Question: And the binding signal (PUM1 PUF domain R4-RHG)?
Answer: 4.05 log2 enrichment (interaction score)

Question: “GGCUAGAACUAGUGGAUCCCCCGGCGCCCGGCGGCUCGAGCCCGGGUAAGUGUAAAUCGUCUGCAUGCCGCCGGGCGCCAUGCCUGCAGGUCGACUCUAGAAAACAUG” was tested. Which binding signal (PUM1 PUF domain R1-KME) did it give?
Answer: 4.22 log2 enrichment (interaction score)

Question: For “GGCUAGAACUAGUGGAUCCCCCGGCGCCCGGCGGCUCGAGCCCGGGUAAGUGAAAAUAGUCUGCAUGCCGCCGGGCGCCAUGCCUGCAGGUCGACUCUAGAAAACAUG”, which binding signal (PUM1 PUF domain R6-VWK) is on record?
Answer: 7.03 log2 enrichment (interaction score)

Question: With “GGCUAGAACUAGUGGAUCCCCCGGCGCCCGGCGGCUCGAGCCCGGGUAAGUGUAAAUAGUCUGCAUGCCGCCGGGCGCCAUGCCUGCAGGUCGACUCUAGAAAACAUG” as the sequence, how does the binding signal (PUM1 PUF domain R8-RWT) read?
Answer: 4.9 log2 enrichment (interaction score)

Question: And the binding signal (PUM1 PUF domain R6-VWK)?
Answer: 5.58 log2 enrichment (interaction score)

Question: What about the binding signal (PUM1 PUF domain R8-RWK) of the same sequence?
Answer: 6.43 log2 enrichment (interaction score)

Question: What about the binding signal (PUM1 PUF domain R6-CHR) of the same sequence?
Answer: 3.81 log2 enrichment (interaction score)

Question: What about the binding signal (PUM1 PUF domain R8-RFH) of the same sequence?
Answer: 4.43 log2 enrichment (interaction score)

Question: What about the binding signal (PUM1 PUF domain R4-RHG) of the same sequence?
Answer: 2.69 log2 enrichment (interaction score)

Question: What about the binding signal (PUM1 PUF domain R5-MYS) of the same sequence?
Answer: 2.4 log2 enrichment (interaction score)
